From PubChem BioAssay (NCATS)
Results filed as inconclusive are left out. Some structures have more than one record in an assay (separate samples or runs), and their calls can disagree. Activity calls are given as the source filed them. Calls come from the whole dose curve; as a rule, active = well fitted inhibition curve with a large enough effect; inconclusive = small, poorly fitted or top-dose-only effect; inactive = flat fitted curve, though single readings scatter.
% is set by controls: 0 for no effect and ±100 for the full control effect; potency is the fitted concentration of half-maximal effect.

Experiment: P-glycoprotein substrates identified in KB-8-5-11 adenocarcinoma cell line, qHTS therapeutic library screen (AID 1346987); note: nearly all actives have a fitted effect of over 65% in size
Details: KB-8-5-11 (P-gp overexpressing) viability, CellTiter-Glo, 72 h; series mostly up to 44.5 µM; activity change, negative = cytotoxicity: at the top concentration
How it was run: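 In this qHTS, P-gp-rich KB-8-5-11 cells received library compounds across a concentration range. Viability was quantified by luminescence after 72 h at 37 degree C.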
In the case of C[C@@H]1NC(=O)[C@@H](N)CNC(=O)[C@H](C2CCNC(N)=N2)NC(=O)/C(=C/NC(N)=O)NC(=O)[C@H](CNC(=O)C[C@@H](N)CCCN)NC1=O (some centres not stated), the Potency is reported as “inactive”. For CCOC(=O)c1c[nH]c2cc(OCC(C)C)c(OCC(C)C)cc2c1=O, the “activity change, negative = cytotoxicity” value was 19.5% (inactive). For COc1ccc2c(c1)OC(C)(C)C(c1ccccc1)C2c1ccc(OCCN2CCCC2)cc1 (configuration not stated), the Potency was 20.6 µM (active). With C[C@@](Cc1ccc(O)c(O)c1)(NN)C(=O)O the “activity change, negative = cytotoxicity” value was -3.59% (inactive). With COC1[C@@H](O[C@@H]2O[C@H](C)[C@@H](O[C@H]3C[C@@](C)(O)[C@H](OC(=O)CC(C)C)[C@H](C)O3)[C@H](N(C)C)[C@H]2O)[C@@H](CC=O)C[C@@H](C)[C@@H](O)/C=C/C=C/C[C@@H](C)OC(=O)C[C@H]1OC(C)=O (some centres not stated) the “activity change, negative = cytotoxicity” value was 0.975% [at 17.3 µM] (inactive). With C[Si](C)(C)O[Si](C)(C)C the “activity change, negative = cytotoxicity” value was -1.31% (inactive). With CO[C@H]1C[C@H](O[C@H]2[C@H](C)[C@@H](O[C@@H]3O[C@H](C)C[C@H](N(C)C)[C@H]3O)[C@@H](C)C[C@]3(CO3)C(=O)[C@H](C)[C@@H](O)[C@@H](C)[C@@H](C)OC(=O)[C@@H]2C)O[C@@H](C)[C@@H]1O the “activity change, negative = cytotoxicity” value was 0.198% [at 17.3 µM] (inactive). With CCCCC(=O)O[C@H]1CC[C@H]2[C@@H]3CCc4cc(O)ccc4[C@H]3CC[C@]12C the Potency was 14.6 µM (active). For Cc1ncc(C[n+]2csc(CCOP(=O)(O)O)c2C)c(N)n1, the “activity change, negative = cytotoxicity” value was -2.41% (inactive). With O=S(=O)(O)CCCS(=O)(=O)O the “activity change, negative = cytotoxicity” value was 3.04% (inactive). In the case of O=C1NC(=O)[C@H]2[C@@H]1[C@@H]1C=C[C@H]2C1, the “activity change, negative = cytotoxicity” value is reported as 6.13% (inactive). In the case of CN1CCC(OC(=O)C(Oc2ccc(Cl)cc2)Oc2ccc(Cl)cc2)CC1, the “activity change, negative = cytotoxicity” value is reported as 2.51% (inactive). With COC(=O)CCC[N+](C)(C)C the “activity change, negative = cytotoxicity” value was 13.3% (inactive). With Cc1ccccn1 the “activity change, negative = cytotoxicity” value was 6.6% (inactive). In the case of CCCCCCCCCCCCCCCCCCOCC(COP(=O)([O-])OCC[N+](C)(C)C)OC (configuration not stated), the “activity change, negative = cytotoxicity” value is reported as -10.9% (inactive). For CCN(CC)C(=O)c1cccnc1, the “activity change, negative = cytotoxicity” value was -4.64% (inactive). With N[C@H](CC(=O)O)C(=O)O the “activity change, negative = cytotoxicity” value was 8.25% (inactive). For O=C(O)C1=C(CSc2nnnn2CS(=O)(=O)O)CS[C@@H]2[C@H](NC(=O)[C@H](O)c3ccccc3)C(=O)N12, the “activity change, negative = cytotoxicity” value was 13.6% (inactive). In the case of FC(F)(F)C(F)(F)C(F)(F)C(F)(F)C(F)(F)F, the “activity change, negative = cytotoxicity” value is reported as 2.56% (inactive). With C=N[C@@H](C(=O)N[C@@H]1C(=O)N2[C@@H]1SC(C)(C)[C@@H]2C(=O)O)c1ccccc1 the “activity change, negative = cytotoxicity” value was 21.1% (inactive). For COc1ccc2c(=O)c(C)c(-c3ccccc3)oc2c1CN(C)C, the “activity change, negative = cytotoxicity” value was -31.7% (inactive). With CC(C)C1=CC2=CC[C@@H]3[C@](C)(CCC[C@@]3(C)C(=O)O)[C@H]2CC1 the “activity change, negative = cytotoxicity” value was -14.2% (inactive). In the case of CC(=O)OCC(=O)[C@@]1(O)CC[C@H]2[C@@H]3CCC4=CC(=O)CC[C@]4(C)C3=CC[C@@]21C, the “activity change, negative = cytotoxicity” value is reported as -11.2% (inactive). For CN[C@@H]1[C@@H](O)[C@@H](O[C@@H]2[C@@H](O)[C@H](OC3OC(CN)=CCC3N)[C@@H](N)C[C@H]2N)OC[C@]1(C)O (some centres not stated), the “activity change, negative = cytotoxicity” value was 7.22% [at 17.3 µM] (inactive). With CC[C@@H]1/C=C(\C)C[C@H](C)C[C@H](OC)[C@H]2O[C@@](O)(C(=O)C(=O)N3CCCC[C@H]3C(=O)O[C@H](/C(C)=C/[C@@H]3CC[C@@H](Cl)[C@H](OC)C3)[C@H](C)[C@@H](O)CC1=O)[C@H](C)C[C@@H]2OC the “activity change, negative = cytotoxicity” value was 4.43% (inactive). With O=S(=O)(O)CC(S)CS (configuration not stated) the “activity change, negative = cytotoxicity” value was -1.14% (inactive). In the case of CC(C)(C)c1ccc(CN2CCN(C(c3ccccc3)c3ccc(Cl)cc3)CC2)cc1 (configuration not stated), the Potency is reported as 23.1 µM (active) and inactive. In the case of OCC1(CO)COC(C(Cl)(Cl)Cl)OC1, the “activity change, negative = cytotoxicity” value is reported as 12.6% (inactive). For CCCCCCCCCCCCCC(=O)OCC(COP(=O)([O-])OCC[N+](C)(C)C)OC(=O)CCCCCCCCCCCCC (configuration not stated), the “activity change, negative = cytotoxicity” value was -6.08% (inactive). For CCCCC[C@H](O)/C=C/[C@H]1[C@H](O)CC(=O)[C@@H]1CCCCCCC(=O)O, the “activity change, negative = cytotoxicity” value was -23.2% [at 17.3 µM] (inactive). With CC[C@H]1OC(=O)C[C@@H](O)[C@H](C)[C@@H](O[C@@H]2O[C@H](C)[C@@H](O[C@H]3C[C@@](C)(O)[C@@H](O)[C@H](C)O3)[C@H](N(C)C)[C@H]2O)[C@@H](CC=O)C[C@@H](C)C(=O)/C=C/C(C)=C/[C@@H]1CO[C@@H]1O[C@H](C)[C@@H](O)[C@@H](OC)[C@H]1OC the Potency was “inactive”. With CN(C)C(=O)CCSC(SCCC(=O)O)c1cccc(/C=C/c2ccc3ccc(Cl)cc3n2)c1 (configuration not stated) the “activity change, negative = cytotoxicity” value was -19.2% (inactive). For O=P(O)(O)CP(=O)(O)O, the “activity change, negative = cytotoxicity” value was 9.01% (inactive). For CO/N=C(\C(=O)N[C@@H]1C(=O)N2C(C(=O)O)=C(CSC(=O)c3ccco3)CS[C@H]12)c1csc(N)n1, the “activity change, negative = cytotoxicity” value was 15.1% (inactive). In the case of Cc1cccc(C)c1NC(=O)NC1=CCCN1C, the “activity change, negative = cytotoxicity” value is reported as 10.7% (inactive). In the case of O=C1c2c(O)cccc2[C@H]([C@@H]2O[C@H](CO)[C@@H](O)[C@H](O)[C@H]2O)c2cc(CO)cc(O)c21, the “activity change, negative = cytotoxicity” value is reported as -21.8% (inactive). With CN[C@@H]1[C@@H](O)[C@@H](O[C@@H]2[C@@H](O)[C@H](O[C@H]3O[C@H](CN)[C@@H](O)[C@H](O)[C@H]3O)[C@@H](N)C[C@H]2NC(=O)C(O)CN)OC[C@]1(C)O (some centres not stated) the “activity change, negative = cytotoxicity” value was 9.66% (inactive).
